# Measurements: the supplement of paper PMC8728848
# This is one part of a sample in which the strongest signals are shown more often than they occur.
# B1: Jacalin (Artocarpus integrifolia) (protein)
# chain: MAYSSLLSLSVLALLFSISSADTRKWFLANGINQNPIGIIEAAVGVSEDLLNLNGMEAKNDEQSGISQTVIVGPWGAKVSTSSNGKAFDDGAFTGIREINLSYNKETAIGDFQVVYDLNGSPYVGQNHKSFITGFTPVKISLDFPSEYIMEVSGYTGNVSGYVVVRSLTFKTNKKTYGPYGVTSGTPFNLPIENGLIVGFKGSIGYWLDYFSMYLSL
# How the values were obtained:
# Experiment in all cases: glycan array binding signal (z-score within array); higher = stronger binding
# Conditions in all cases: glycan notation: IUPAC condensed, linker removed
# Fuc(a1-2)Gal(b1-3)GalNAc = molecular target: Fuc(a1-2)Gal(b1-3)GalNAc
# How it was run: (§1)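 Glycan array data came from 3228 arrays in the Consortium for Functional Glycomics database, and only arrays with an available protein sequence were kept. Glycan names were put into IUPAC-condensed notation, and columns mapping to the same glycan were averaged. The binding signal is a within-array Z-score, averaged across arrays of one protein sequence run at different concentrations or buffers and across linkers. A negative Z-score can be read as non-binding.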
# Fuc(a1-2)Gal(b1-4)Glc6S = molecular target: Fuc(a1-2)Gal(b1-4)Glc6S
# How it was run: as §1
# [1] = molecular target: Fuc(a1-2)Gal(b1-4)GlcNAc(b1-3)GalNAc
# How it was run: as §1
# [2] = molecular target: Fuc(a1-2)Gal(b1-4)[Fuc(a1-3)]GlcNAc(b1-2)[Fuc(a1-2)Gal(b1-4)[Fuc(a1-3)]GlcNAc(b1-4)]Man(a1-3)[Fuc(a1-2)Gal(b1-4)[Fuc(a1-3)]GlcNAc(b1-2)Man(a1-6)]Man(b1-4)GlcNAc(b1-4)GlcNAc
# How it was run: as §1
# [3] = molecular target: Fuc(a1-2)[Gal(a1-3)]Gal(b1-3)GlcNAc(b1-2)Man(a1-3)[Fuc(a1-2)[Gal(a1-3)]Gal(b1-3)GlcNAc(b1-2)Man(a1-6)]Man(b1-4)GlcNAc(b1-4)[Fuc(a1-6)]GlcNAc
# How it was run: as §1
# [4] = molecular target: Fuc(a1-2)[Gal(a1-3)]Gal(b1-3)GlcNAc(b1-6)GalNAc
# How it was run: as §1
# [5] = molecular target: Fuc(a1-2)[Gal(a1-3)]Gal(b1-4)GlcNAc(b1-2)Man(a1-3)[Fuc(a1-2)[Gal(a1-3)]Gal(b1-4)GlcNAc(b1-2)Man(a1-6)]Man(b1-4)GlcNAc(b1-4)[Fuc(a1-6)]GlcNAc
# How it was run: as §1
# [6] = molecular target: Fuc(a1-2)[Gal(a1-3)]Gal(b1-4)GlcNAc(b1-3)[Fuc(a1-2)[Gal(a1-3)]Gal(b1-4)GlcNAc(b1-6)]GalNAc
# How it was run: as §1
# [7] = molecular target: Fuc(a1-2)[Gal(a1-3)]Gal(b1-4)GlcNAc(b1-6)GalNAc
# How it was run: as §1
# [8] = molecular target: Fuc(a1-2)[GalNAc(a1-3)]Gal(b1-4)GlcNAc(b1-2)Man
# How it was run: as §1
# [9] = molecular target: Fuc(a1-2)[GalNAc(b1-3)]Gal
# How it was run: as §1
# [10] = molecular target: Fuc(a1-3)[Gal(b1-4)]Glc6S
# How it was run: as §1
# [11] = molecular target: Fuc(a1-3)[Gal(b1-4)]GlcNAc(b1-2)Man(a1-3)[Fuc(a1-3)[Gal(b1-4)]GlcNAc(b1-2)Man(a1-6)]Man(b1-4)GlcNAc(b1-4)GlcNAc
# How it was run: as §1
# [12] = molecular target: Gal(a1-3)Gal(b1-4)[Fuc(a1-3)]GlcNAc
# How it was run: as §1
# [13] = molecular target: Gal(b1-3)GlcNAc(b1-3)Gal(b1-4)Glc
# How it was run: as §1
# [14] = molecular target: Gal(b1-3)GlcNAc(b1-3)Gal(b1-4)GlcNAc(b1-2)[Gal(b1-3)GlcNAc(b1-3)Gal(b1-4)GlcNAc(b1-6)]Man(a1-6)[Gal(b1-3)GlcNAc(b1-3)Gal(b1-4)GlcNAc(b1-2)Man(a1-3)]Man(b1-4)GlcNAc(b1-4)[Fuc(a1-6)]GlcNAc
# How it was run: as §1
# [15] = molecular target: Gal(b1-4)GlcNAc(b1-3)Gal(b1-4)GlcNAc(b1-3)Gal(b1-4)GlcNAc(b1-3)Gal(b1-4)GlcNAc(b1-2)Man(a1-3)[Gal(b1-4)GlcNAc(b1-3)Gal(b1-4)GlcNAc(b1-3)Gal(b1-4)GlcNAc(b1-3)Gal(b1-4)GlcNAc(b1-2)Man(a1-6)]Man(b1-4)GlcNAc(b1-4)[Fuc(a1-6)]GlcNAc
# How it was run: as §1
# [16] = molecular target: Gal(b1-4)GlcNAc(b1-3)Gal(b1-4)GlcNAc(b1-6)[Gal(b1-3)]GalNAc
# How it was run: as §1
# Gal3S(b1-3)GalNAc = molecular target: Gal3S(b1-3)GalNAc
# How it was run: as §1
# [17] = molecular target: GalNAc(a1-3)GalNAc(b1-3)Gal(a1-4)Gal(b1-4)Glc
# How it was run: as §1
# GalNAc(b1-3)GalNAc = molecular target: GalNAc(b1-3)GalNAc
# How it was run: as §1
# [18] = molecular target: GlcNAc(a1-4)Gal(b1-3)GlcNAc
# How it was run: as §1
# [19] = molecular target: GlcNAc(a1-4)Gal(b1-4)GlcNAc(b1-3)Gal(b1-4)GlcNAc(b1-3)Gal(b1-4)GlcNAc
# How it was run: as §1
# [20] = molecular target: GlcNAc(b1-2)Gal(b1-3)GalNAc
# How it was run: as §1
# [21] = molecular target: GlcNAc(b1-2)Man(a1-3)[GlcNAc(b1-2)Man(a1-6)]Man(b1-4)GlcNAc(b1-4)[Fuc(a1-6)]GlcNAc
# How it was run: as §1
# [22] = molecular target: GlcNAc(b1-3)Gal(b1-4)GlcNAc(b1-3)Gal(b1-4)GlcNAc(b1-2)Man(a1-3)[GlcNAc(b1-3)Gal(b1-4)GlcNAc(b1-3)Gal(b1-4)GlcNAc(b1-2)Man(a1-6)]Man(b1-4)GlcNAc(b1-4)[Fuc(a1-6)]GlcNAc
# How it was run: as §1
# [23] = molecular target: GlcNAc(b1-3)Gal(b1-4)GlcNAc(b1-3)Gal(b1-4)GlcNAc(b1-2)[GlcNAc(b1-3)Gal(b1-4)GlcNAc(b1-3)Gal(b1-4)GlcNAc(b1-6)]Man(a1-6)[GlcNAc(b1-3)Gal(b1-4)GlcNAc(b1-3)Gal(b1-4)GlcNAc(b1-2)Man(a1-3)]Man(b1-4)GlcNAc(b1-4)[Fuc(a1-6)]GlcNAc
# How it was run: as §1
# [24] = molecular target: GlcNAc(b1-3)Gal(b1-4)GlcNAc(b1-3)Gal(b1-4)GlcNAc(b1-3)Gal(b1-4)GlcNAc(b1-2)Man(a1-3)[GlcNAc(b1-3)Gal(b1-4)GlcNAc(b1-3)Gal(b1-4)GlcNAc(b1-3)Gal(b1-4)GlcNAc(b1-2)Man(a1-6)]Man(b1-4)GlcNAc(b1-4)GlcNAc
# How it was run: as §1
# [25] = molecular target: GlcNAc(b1-3)Gal(b1-4)GlcNAc(b1-3)Gal(b1-4)GlcNAc(b1-3)Gal(b1-4)GlcNAc(b1-2)Man(a1-3)[GlcNAc(b1-3)Gal(b1-4)GlcNAc(b1-3)Gal(b1-4)GlcNAc(b1-3)Gal(b1-4)GlcNAc(b1-2)Man(a1-6)]Man(b1-4)GlcNAc(b1-4)[Fuc(a1-6)]GlcNAc
# How it was run: as §1
# [26] = molecular target: GlcNAc(b1-3)Gal(b1-4)GlcNAc(b1-3)Gal(b1-4)GlcNAc(b1-3)Gal(b1-4)GlcNAc(b1-2)[GlcNAc(b1-3)Gal(b1-4)GlcNAc(b1-3)Gal(b1-4)GlcNAc(b1-3)Gal(b1-4)GlcNAc(b1-6)]Man(a1-6)[GlcNAc(b1-3)Gal(b1-4)GlcNAc(b1-3)Gal(b1-4)GlcNAc(b1-3)Gal(b1-4)GlcNAc(b1-2)Man(a1-3)]Man(b1-4)GlcNAc(b1-4)[Fuc(a1-6)]GlcNAc
# How it was run: as §1
# [27] = molecular target: GlcNAc(b1-3)Gal(b1-4)GlcNAc(b1-3)Gal(b1-4)GlcNAc(b1-3)Gal(b1-4)GlcNAc(b1-3)Gal(b1-4)GlcNAc(b1-2)Man(a1-3)[GlcNAc(b1-3)Gal(b1-4)GlcNAc(b1-3)Gal(b1-4)GlcNAc(b1-3)Gal(b1-4)GlcNAc(b1-3)Gal(b1-4)GlcNAc(b1-2)Man(a1-6)]Man(b1-4)GlcNAc(b1-4)GlcNAc
# How it was run: as §1
# [28] = molecular target: GlcNAc(b1-3)Gal(b1-4)GlcNAc(b1-3)Gal(b1-4)GlcNAc(b1-3)Gal(b1-4)GlcNAc(b1-3)Gal(b1-4)GlcNAc(b1-2)Man(a1-3)[GlcNAc(b1-3)Gal(b1-4)GlcNAc(b1-3)Gal(b1-4)GlcNAc(b1-3)Gal(b1-4)GlcNAc(b1-3)Gal(b1-4)GlcNAc(b1-2)Man(a1-6)]Man(b1-4)GlcNAc(b1-4)[Fuc(a1-6)]GlcNAc
# How it was run: as §1
# [29] = molecular target: GlcNAc(b1-3)Gal(b1-4)GlcNAc(b1-3)Gal(b1-4)GlcNAc(b1-3)Gal(b1-4)GlcNAc(b1-3)Gal(b1-4)GlcNAc(b1-2)[GlcNAc(b1-3)Gal(b1-4)GlcNAc(b1-3)Gal(b1-4)GlcNAc(b1-3)Gal(b1-4)GlcNAc(b1-3)Gal(b1-4)GlcNAc(b1-6)]Man(a1-6)[GlcNAc(b1-3)Gal(b1-4)GlcNAc(b1-3)Gal(b1-4)GlcNAc(b1-3)Gal(b1-4)GlcNAc(b1-3)Gal(b1-4)GlcNAc(b1-2)Man(a1-3)]Man(b1-4)GlcNAc(b1-4)[Fuc(a1-6)]GlcNAc
# How it was run: as §1
# [30] = molecular target: GlcNAc(b1-3)Gal(b1-4)GlcNAc(b1-3)Gal(b1-4)GlcNAc(b1-3)GalNAc
# How it was run: as §1
# [31] = molecular target: GlcNAc(b1-3)Gal(b1-4)GlcNAc(b1-3)[GlcNAc(b1-3)Gal(b1-4)GlcNAc(b1-3)]GalNAc
# How it was run: as §1
# [32] = molecular target: Neu5Ac(a2-3)Gal(b1-3)GalNAc(b1-3)Gal(b1-4)GlcNAc
# How it was run: as §1
# [33] = molecular target: Neu5Ac(a2-3)Gal(b1-3)GalNAc(b1-4)[Neu5Ac(a2-3)]Gal(b1-4)Glc
# How it was run: as §1
# [34] = molecular target: Neu5Ac(a2-3)Gal(b1-3)GlcNAc(b1-2)Man
# How it was run: as §1
# [35] = molecular target: Neu5Ac(a2-3)Gal(b1-3)GlcNAc(b1-3)Gal(b1-4)GlcNAc
# How it was run: as §1
# [36] = molecular target: Neu5Ac(a2-3)Gal(b1-3)]Neu5Ac(a2-3)Gal(b1-4)]GlcNAc
# How it was run: as §1
# [37] = molecular target: Neu5Ac(a2-6)Gal(b1-4)GlcNAc(b1-2)Man(a1-3)[Neu5Ac(a2-3)Gal(b1-4)GlcNAc(b1-2)Man(a1-6)]Man(b1-4)GlcNAc(b1-4)GlcNAc
# How it was run: as §1
# [38] = molecular target: Neu5Ac(a2-6)Gal(b1-4)GlcNAc(b1-2)Man(a1-6)Man(b1-4)GlcNAc(b1-4)GlcNAc
# How it was run: as §1
# [39] = molecular target: Neu5Gc(a2-6)Gal(b1-4)GlcNAc
# How it was run: as §1
binder,measurement,setting,value
B1,glycan array binding signal (z-score),Fuc(a1-2)Gal(b1-3)GalNAc,0.218
same,glycan array binding signal (z-score),Fuc(a1-2)Gal(b1-4)Glc6S,-0.249
same,glycan array binding signal (z-score),[1],0.829
same,glycan array binding signal (z-score),[2],-0.131
same,glycan array binding signal (z-score),[3],-0.249
same,glycan array binding signal (z-score),[4],-0.265
same,glycan array binding signal (z-score),[5],-0.211
same,glycan array binding signal (z-score),[6],-0.332
same,glycan array binding signal (z-score),[7],-0.217
same,glycan array binding signal (z-score),[8],-0.29
same,glycan array binding signal (z-score),[9],0.341
same,glycan array binding signal (z-score),[10],-0.23
same,glycan array binding signal (z-score),[11],-0.259
same,glycan array binding signal (z-score),[12],-0.268
same,glycan array binding signal (z-score),[13],-0.279
same,glycan array binding signal (z-score),[14],-0.084
same,glycan array binding signal (z-score),[15],0.12
same,glycan array binding signal (z-score),[16],0.001
same,glycan array binding signal (z-score),Gal3S(b1-3)GalNAc,1.89
same,glycan array binding signal (z-score),[17],-0.256
same,glycan array binding signal (z-score),GalNAc(b1-3)GalNAc,3.34
same,glycan array binding signal (z-score),[18],0.435
same,glycan array binding signal (z-score),[19],2.63
same,glycan array binding signal (z-score),[20],2.21
same,glycan array binding signal (z-score),[21],0.257
same,glycan array binding signal (z-score),[22],2.52
same,glycan array binding signal (z-score),[23],2.41
same,glycan array binding signal (z-score),[24],3.65
same,glycan array binding signal (z-score),[25],3.32
same,glycan array binding signal (z-score),[26],4.09
same,glycan array binding signal (z-score),[27],4.05
same,glycan array binding signal (z-score),[28],4.23
same,glycan array binding signal (z-score),[29],5.64
same,glycan array binding signal (z-score),[30],1.03
same,glycan array binding signal (z-score),[31],0.857
same,glycan array binding signal (z-score),[32],-0.336
same,glycan array binding signal (z-score),[33],-0.262
same,glycan array binding signal (z-score),[34],-0.194
same,glycan array binding signal (z-score),[35],-0.274
same,glycan array binding signal (z-score),[36],-0.263
same,glycan array binding signal (z-score),[37],-0.241
same,glycan array binding signal (z-score),[38],-0.259
same,glycan array binding signal (z-score),[39],-0.247
